Bioassay records: PubChem BioAssay, National Center for Advancing Translational Sciences (NCATS)
DT40 TDP1 CPT: qHTS for Inhibitors of human tyrosyl-DNA phosphodiesterase 1 (TDP1): qHTS in cells in presence of CPT; chicken DT40 Tdp1-/-;hTDP1 cells + 20 nM CPT, ATP luminescence, 48 h; Potency, µM (doses to about 46.2 µM), hits mostly inhibitors; hit rate 12% among 420,000; also: nearly all actives have a fitted effect of over 55% in size
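Cell growth measured by CellTiter-Glo luminescence after a minimum 48 h, 37 C compound exposure with 20 nM CPT in Tdp1-knockout DT40 cells stably expressing hTDP1, seeded 400/well; qHTS titration format.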
DT40 TDP1 no CPT: qHTS for Inhibitors of human tyrosyl-DNA phosphodiesterase 1 (TDP1): qHTS in cells in absence of CPT; hit rate 15% among 420,000; AID 686978, 2013; Potency, µM (titrated, usually from 46.2 µM), hits mostly inhibitors; DT40 Tdp1-/- hTDP1 cells, no CPT, ATP luminescence, 48 h; also: nearly all actives have a fitted effect of over 55% in size
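Growth of hTDP1-complemented DT40 Tdp1-knockout cells is measured by ATP luminescence after at least 48 hr compound exposure at 37 °C, with DMSO substituting for the 20 nM CPT used in the parallel screen.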
ELG1 repair inh: qHTS screen for small molecules that inhibit ELG1-dependent DNA repair in human embryonic kidney (HEK293T) cells expressing luciferase-tagged ELG1; AID 504467, 2011; hit rate 2.3% among 330,000; HEK293T ELG1-luciferase reporter, luminescence, 16 h; DNA damage induced by 5-fluorouridine; Potency, µM (titrated, usually from 46.1 µM), usual class: inhibitors; also: nearly all actives have a fitted effect of over 55% in size
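Cells (2,000 per well) received 5-fluorouridine plus test compound or DMSO and were incubated 16 hr at 37 °C, 5% CO2. Luciferase activity was read by luminescence 30 min after ONE-Glo addition; signal suppression marked inhibition of damage-induced ELG1 function.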
HT1080 IDH1KD tx: qHTS for induction of synthetic lethality in tumor cells producing 2HG: qHTS for the HT-1080-IDH1KD cell line. Potency, µM (series often up to 46.1 µM), actives largely listed as cytotoxic. hit rate 2% among 360,000. AID 686971, 2013. HT-1080 IDH1 knockdown viability, ATP luminescence, 48 h
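HT-1080-IDH1KD cells (IDH1 knocked down), 750/well in RPMI with 5% FBS, treated with compound 48 h at 37 degrees C. Viability by CellTiter-Glo luminescence, normalised to DMSO and no-cell wells; concentration-response curves classed.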
HT1080NT lethal: qHTS for induction of synthetic lethality in tumor cells producing 2HG: qHTS for the HT-1080-NT fibrosarcoma cell line. hit rate 1.6% among 360,000. AID 686970, 2013. Potency, µM (series often up to 46.1 µM), hits mostly cytotoxic. HT-1080-NT fibrosarcoma viability, CellTiter-Glo ATP luminescence, 48 h;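 also: NT is the 2HG producing partner of a matched IDH1 knockdown line; nearly all actives have a fitted effect of over 55% in size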
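HT-1080-NT; 750 cells/well; 5% FBS RPMI; 48 h compound, 37 degrees C; CellTiter-Glo luminescence; curve fitting and curve-class assignment.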
IL1B secr inh: qHTS for Inhibitors of Inflammasome Signaling: IL-1-beta AlphaLISA Primary Screen. THP-1 LPS/ATP IL-1B secretion, AlphaLISA, 16 h; hits give low values. activity change, % at 57.5 µM. hit rate 4.7% among 360,000. AID 743279, 2014; in the data active = activity change below about -50%; inconclusive = mostly about -30% to -49%
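Secreted IL-1B measured by AlphaLISA bead assay after 16 h compound exposure of THP-1 cells; compounds (final up to 57.5 uM) added 1 h before LPS (250 ng/mL) and ATP (1.25 mM) stimulation; lower signal means less secretion.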
A number is an active result; 0 = inactive; ? = inconclusive; - = no result given; ! = not confirmed by another sample; [ ] = another dose, or the depositor's remark. The list is not random: actives were taken first. Their share in the collection is about 19%. Unless noted, calls follow the shape of the dose curve; as a rule, active = well fitted curve in the direction sought with a large enough effect; inconclusive = small, poorly fitted or top-dose-only effect, or another doubt; inactive = no such curve, though single readings can be large; an effect the other way counts as inactive or inconclusive.

SMILES | DT40 TDP1 CPT | DT40 TDP1 no CPT | ELG1 repair inh | HT1080 IDH1KD tx | HT1080NT lethal | IL1B secr inh
Cc1nnc(NC(=O)CSc2nc3ccccc3o2)s1 | 0 | ? | ? | 0 | ? | 0
O=S(=O)(c1ccccc1)N1CCC[C@@]2(CCN(C(c3ccccc3)c3ccccc3)C2)C1 | 0 | 0 | - | - | - | -
CC(=O)OC1CCC2(C)C(=CC=C3C2CCC2(C)C3CCC2C(C)/C=C/C(C)C(C)C)C1(C)C (stereo not given) | 0 | 0 | - | - | - | -
Cc1cccc(CNc2ncnc3ccc(-c4ccoc4)cc23)c1 | 21µM | 13µM | ? | - | - | -
CC(=O)NCCc1nc2cc(NC(=O)COc3cccc(C)c3)ccc2n1C | 0 | 0 | ? | 0 | ? | 0
O=C(c1ccco1)N1CCC2(CCCN(c3ccccn3)C2)CC1 | 0 | ? | - | - | - | -
Nc1ccc(C=O)cc1 | 0 | 0 | - | - | - | -
COc1ccc(S(=O)(=O)N2CCCCC2)cc1NC(=O)COC(=O)c1ccco1 | 0 | 0 | ? | 0 | 0 | 0
O=C(Nc1ccc(-c2nc3ccccc3o2)c(O)c1)c1cc(-n2cnnc2)ccc1Cl | 26µM | ? | 21µM | ? | 0 | 0
O=C(Cn1cncn1)N/N=C/c1cccc(Cl)c1 | 0 | 0 | 0 | 0 | 0 | 0
Cc1ccccc1CSc1cn(CC(=O)N2CCCCC2)c2ccccc12 | 13µM | 16µM | - | - | - | -
Cc1ccc2c(c1)sc1nc(=O)n(-c3ccc(Cl)cc3)c(=O)n12 | 0 | 0 | 0 | 0 | 0 | 0
CCOC(=O)N1CCc2c(sc3c2c(=O)n(-c2ccccc2C(F)(F)F)c(=O)n3Cc2ccccc2C)C1 | 18µM | ? | - | - | - | -
CN(C)c1ccc(N=Nc2ccc(C(=O)O)cc2)cc1 | 0 | 0 | ? | 0 | 0 | 0
CCC(CO)Oc1cc(NCc2ccccc2C(F)(F)F)c2ncn(C(C)C)c2c1 (stereo not given) | 23µM | 16µM | 23µM | 0 | 0 | 0
COc1cc(F)ccc1S(=O)(=O)N1CCN(c2ccccc2)CC1 | 0 | 0 | 0 | 0 | 0 | 0
CN(C)CCCN(C(=O)CCOc1ccccc1)c1nc2ccc(F)cc2s1 | 2.9µM | 2.9µM | 0 | 21µM | 18µM | -86
COc1ccc([N+](=O)[O-])cc1N(CC(=O)NCCSc1ccc(C)cc1)S(C)(=O)=O | 0 | 0 | 0 | 0 | 0 | ?
CCCCn1c(SCC(=O)Nc2nnc(C(C)C)s2)nc2c1c(=O)n(C)c(=O)n2C | 18µM | 18µM | 18µM | 0 | 0 | 0
N#Cc1ccccc1NS(=O)(=O)c1ccc(N2CCCCS2(=O)=O)cc1 | 0 | 0 | - | - | - | -
COc1ccc(-c2cc(-c3nnc(COC(=O)c4ccc(O)cc4)o3)c3ccccc3n2)cc1OC | ? | 10µM | ? | ? | ? | ?
Cc1cc(C)cc(OCC(=O)N2CCC(c3nc4ccccc4o3)CC2)c1 | ? | 16µM | - | - | - | -
Cc1csc(C(C)N(C)C(=O)c2cc(NC(=O)C3CCC3)c3c(c2)nc(-c2ccncc2)n3C)n1 (stereo not given) | 0 | 0 | - | - | - | -
CC(C)C(=O)N1CCCC1(C)C(=O)Nc1ccc(F)cc1 (stereo not given) | 0 | 0 | - | 0 | 0 | 0
Cc1cc(NC(=O)c2cccc(S(=O)(=O)Nc3cccc(C(=O)O)c3)c2)no1 | 0 | 0 | 0 | 0 | 0 | 0
SMILES | DT40 TDP1 CPT | DT40 TDP1 no CPT | ELG1 repair inh | HT1080 IDH1KD tx | HT1080NT lethal | IL1B secr inh
COCC(=O)Nc1nnc(COc2ccc(Cl)cc2)s1 | 0 | 0 | ? | 0 | 0 | 0
CCOc1ccc(NC(=O)Cc2csc(COc3cccc(C)c3)n2)cc1 | 0 | 0 | - | - | - | -
COc1ccc(-c2csc(NC3CCCCC3)n2)c(OC)c1 | 0 | ? | ? | 0 | 0 | 0
COC(=O)[C@@H]1CCCN1C(=O)c1cnn(-c2nccc(-c3cc(C)sc3C)n2)c1C1CC1 | 0[9.04 µM] | ? | - | - | - | -
Cc1cc(/C=C2\Sc3ccccc3N2C)cc(C)[n+]1CC1CCCO1 (stereo not given) | 0.0082µM | 0.026µM | ? | ? | 9.2µM | -101
Cc1cc(C)c2c(=O)n3c(nc2c1)C(Cc1ccccc1)NC(=O)c1cc2ccccc2cc1-3 (stereo not given) | ? | ? | - | 0 | 0 | 0
Cc1ccc(Nc2nc(N)nc(CCl)n2)cc1 | 16.4µM | ? | 0 | 8.2µM | 2.31µM | -
COc1ccc(C(=O)OCC(=O)c2c[nH]c3ccccc23)cc1OC | 0 | 0 | ? | 0 | 0 | 0
Cc1cc2oc(C(=O)Nc3nc(-c4ccccc4)ns3)c(C)c2cc1Cl | ? | 0 | - | - | - | -
COc1ccc(CNC(=O)CCCc2nnc3n(CCC(C)C)c(=O)c4sccc4n23)cc1 | 18µM | 18µM | - | - | - | -
Cc1cccc(OCCN2CSC(=S)N(C)C2)c1 | 4.6µM | 3.3µM | 0 | ? | 18µM | -96
CC(C)(C)c1ccc(C(=O)Nc2ccc(Oc3cccnc3)nc2)cc1 | ? | 13µM | 2.1µM | ? | 0 | -73
Cc1cc(=O)n2[nH]c(N)c(N=Nc3ccccc3)c2n1 | ? | 29.1µM | 0 | 0 | 0 | 0
Cc1cc(C)n2nc3nc(N4CCCCC4)nc(-c4ccco4)c3c2n1 | 14.6µM | 20.6µM | ? | 0 | 0 | 0
COc1ccc(-c2noc(CCC(=O)N3CCN(c4ccccc4C)CC3)n2)cc1 | ? | 0 | 0 | 0 | 0 | 0
Cc1cc(Oc2nc3c(C)cccn3c(=O)c2/C=C(\C#N)S(=O)(=O)c2ccc(Cl)cc2)ccc1Cl | ? | 23µM | 0 | 0 | 0 | 0
CCN(CC)C(=O)CSc1nc(-c2ccc(C)cc2)nc2c1Cc1c(CO)cnc(C)c1O2 | 9.2µM | 8.2µM | - | - | - | -
COc1ccccc1NC(=O)Cc1csc(NC(=O)c2ccccc2)n1 | ? | ? | ? | 0 | 0 | 0
COCCOC(=O)C1=C(C)NC(SCC(=O)NC(C)(C)C)=C(C#N)C1c1ccco1 (stereo not given) | 25.9µM | 23.1µM | ? | 0 | 0 | 0
CC(C)(C)c1ccc(OCCCn2ccnc2)cc1 | 0 | ? | 0 | 0 | 0 | -68.3
